Experiment [1] can be described thus: binders of probe aFSTL3 on microarray, primary screen, stem cell growth factor project, biochemical, small-molecule microarray, fluorescence 635/667 (AID 1064).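 Also: measures binding of the biotinylated anti-FSTL3 antibody to printed compounds.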 To be noted: higher = more signal.
Experiment [2] is described as follows: binders from COS7 lysate, DM2A8 probe, primary screen, torsin A project, cell lysate, small-molecule microarray, fluorescence 635/667 (AID 1065). To be noted: higher = more signal, COS7 lysate expressing mutant human TOR1A.
Experiment [3] is described as follows: binders of probe aFGF2 on microarray, primary screen, stem cell growth factor project, biochemical, small-molecule microarray, fluorescence 635/667 (AID 1067).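 Also: measures binding of biotinylated aFGF2 protein to printed compounds on slides; z-score merges feature fluorescence and signal-to-noise across triplicate slides.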 To be noted: higher = more signal.
A short description of experiment [4]: binders of probe aFGF10 on microarray, primary screen, stem cell growth factor project, biochemical, small-molecule microarray, fluorescence 635/667 (AID 1071).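 Also: score merges 667 nm spot intensity and signal to noise from triplicate slides.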 To be noted: higher = more signal.
Experiment [5] has as its target Neurogenic locus notch homolog protein 2 (Homo sapiens) (UniProt Q04721). The experiment in a line: Notch2 binders on small-molecule microarrays, primary screen, biochemical, small-molecule microarray, 635 nm fluorescence, stem cell growth factors (AID 1073). To be noted: Notch2 binding, higher = more signal.
Experiment [6] has as its target Pro-neuregulin-1, membrane-bound isoform (Homo sapiens) (UniProt Q02297). The experiment in a line: NRG1 binders on small-molecule microarrays, primary screen, psychiatric disease protein project, biochemical, small-molecule microarray, fluorescence 635/667 (AID 1075).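 Also: score combines 667 nm spot fluorescence with signal to noise.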 To be noted: NRG1 binding, 635 nm fluorescence, higher = more signal.
Experiment [7] relates to Neuregulin-1 EGF-like domain. Description: binders of neuregulin-1 EGF-like domain, primary screen, biochemical, small-molecule microarray, 635 nm fluorescence (AID 1081).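 Also: binding of the protein to compounds printed on small-molecule microarray slides.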 To be noted: small-molecule microarray binding, higher = more signal.
Experiment [8] is described as follows: FRG1 promoter luciferase signal modulators, primary screen, FRG1 inhibition for FSHD, cell-based, C2C12 myotubes, firefly/Renilla luciferase, luminescence (AID 1084). To be noted: higher = more signal, called active from +8 up or from −8 down.
Experiment [9] in a line: binders of probe aFST on microarray, primary screen, stem cell growth factor project, biochemical, small-molecule microarray, fluorescence 635/667 (AID 1086).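 Also: score merges 667 nm fluorescence with signal-to-noise of each printed compound spot.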 To be noted: higher = more signal.
Experiment [10] in a line: binders of probe aHhip on microarray, primary screen, stem cell growth factor project, biochemical, small-molecule microarray, fluorescence 635/667 (AID 1087).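 Also: score merges spot fluorescence at 667nm with spot signal to noise ratio.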 To be noted: higher = more signal.

Active and inactive are the calls of the source.

Pro-neuregulin-1, membrane-bound isoform (Homo sapiens), sequence (Q02297 whole entry, looked up, the tested form may be a part, canonical isoform): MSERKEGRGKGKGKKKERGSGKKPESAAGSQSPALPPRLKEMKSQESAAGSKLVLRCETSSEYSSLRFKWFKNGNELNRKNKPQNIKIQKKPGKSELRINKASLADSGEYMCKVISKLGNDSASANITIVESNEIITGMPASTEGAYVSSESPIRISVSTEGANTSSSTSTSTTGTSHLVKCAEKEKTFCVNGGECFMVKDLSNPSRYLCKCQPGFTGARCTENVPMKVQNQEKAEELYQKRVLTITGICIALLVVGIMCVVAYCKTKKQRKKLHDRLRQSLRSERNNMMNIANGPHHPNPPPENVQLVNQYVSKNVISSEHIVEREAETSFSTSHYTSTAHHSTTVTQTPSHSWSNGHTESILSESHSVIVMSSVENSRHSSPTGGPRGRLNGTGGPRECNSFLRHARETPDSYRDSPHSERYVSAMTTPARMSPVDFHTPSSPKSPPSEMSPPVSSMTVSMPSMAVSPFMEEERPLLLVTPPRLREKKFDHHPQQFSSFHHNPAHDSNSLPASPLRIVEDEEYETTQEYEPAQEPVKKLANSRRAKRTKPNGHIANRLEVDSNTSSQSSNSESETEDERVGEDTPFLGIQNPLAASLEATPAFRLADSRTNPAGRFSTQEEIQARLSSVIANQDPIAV
Neurogenic locus notch homolog protein 2 (Homo sapiens), sequence (Q04721 whole entry, looked up, canonical isoform): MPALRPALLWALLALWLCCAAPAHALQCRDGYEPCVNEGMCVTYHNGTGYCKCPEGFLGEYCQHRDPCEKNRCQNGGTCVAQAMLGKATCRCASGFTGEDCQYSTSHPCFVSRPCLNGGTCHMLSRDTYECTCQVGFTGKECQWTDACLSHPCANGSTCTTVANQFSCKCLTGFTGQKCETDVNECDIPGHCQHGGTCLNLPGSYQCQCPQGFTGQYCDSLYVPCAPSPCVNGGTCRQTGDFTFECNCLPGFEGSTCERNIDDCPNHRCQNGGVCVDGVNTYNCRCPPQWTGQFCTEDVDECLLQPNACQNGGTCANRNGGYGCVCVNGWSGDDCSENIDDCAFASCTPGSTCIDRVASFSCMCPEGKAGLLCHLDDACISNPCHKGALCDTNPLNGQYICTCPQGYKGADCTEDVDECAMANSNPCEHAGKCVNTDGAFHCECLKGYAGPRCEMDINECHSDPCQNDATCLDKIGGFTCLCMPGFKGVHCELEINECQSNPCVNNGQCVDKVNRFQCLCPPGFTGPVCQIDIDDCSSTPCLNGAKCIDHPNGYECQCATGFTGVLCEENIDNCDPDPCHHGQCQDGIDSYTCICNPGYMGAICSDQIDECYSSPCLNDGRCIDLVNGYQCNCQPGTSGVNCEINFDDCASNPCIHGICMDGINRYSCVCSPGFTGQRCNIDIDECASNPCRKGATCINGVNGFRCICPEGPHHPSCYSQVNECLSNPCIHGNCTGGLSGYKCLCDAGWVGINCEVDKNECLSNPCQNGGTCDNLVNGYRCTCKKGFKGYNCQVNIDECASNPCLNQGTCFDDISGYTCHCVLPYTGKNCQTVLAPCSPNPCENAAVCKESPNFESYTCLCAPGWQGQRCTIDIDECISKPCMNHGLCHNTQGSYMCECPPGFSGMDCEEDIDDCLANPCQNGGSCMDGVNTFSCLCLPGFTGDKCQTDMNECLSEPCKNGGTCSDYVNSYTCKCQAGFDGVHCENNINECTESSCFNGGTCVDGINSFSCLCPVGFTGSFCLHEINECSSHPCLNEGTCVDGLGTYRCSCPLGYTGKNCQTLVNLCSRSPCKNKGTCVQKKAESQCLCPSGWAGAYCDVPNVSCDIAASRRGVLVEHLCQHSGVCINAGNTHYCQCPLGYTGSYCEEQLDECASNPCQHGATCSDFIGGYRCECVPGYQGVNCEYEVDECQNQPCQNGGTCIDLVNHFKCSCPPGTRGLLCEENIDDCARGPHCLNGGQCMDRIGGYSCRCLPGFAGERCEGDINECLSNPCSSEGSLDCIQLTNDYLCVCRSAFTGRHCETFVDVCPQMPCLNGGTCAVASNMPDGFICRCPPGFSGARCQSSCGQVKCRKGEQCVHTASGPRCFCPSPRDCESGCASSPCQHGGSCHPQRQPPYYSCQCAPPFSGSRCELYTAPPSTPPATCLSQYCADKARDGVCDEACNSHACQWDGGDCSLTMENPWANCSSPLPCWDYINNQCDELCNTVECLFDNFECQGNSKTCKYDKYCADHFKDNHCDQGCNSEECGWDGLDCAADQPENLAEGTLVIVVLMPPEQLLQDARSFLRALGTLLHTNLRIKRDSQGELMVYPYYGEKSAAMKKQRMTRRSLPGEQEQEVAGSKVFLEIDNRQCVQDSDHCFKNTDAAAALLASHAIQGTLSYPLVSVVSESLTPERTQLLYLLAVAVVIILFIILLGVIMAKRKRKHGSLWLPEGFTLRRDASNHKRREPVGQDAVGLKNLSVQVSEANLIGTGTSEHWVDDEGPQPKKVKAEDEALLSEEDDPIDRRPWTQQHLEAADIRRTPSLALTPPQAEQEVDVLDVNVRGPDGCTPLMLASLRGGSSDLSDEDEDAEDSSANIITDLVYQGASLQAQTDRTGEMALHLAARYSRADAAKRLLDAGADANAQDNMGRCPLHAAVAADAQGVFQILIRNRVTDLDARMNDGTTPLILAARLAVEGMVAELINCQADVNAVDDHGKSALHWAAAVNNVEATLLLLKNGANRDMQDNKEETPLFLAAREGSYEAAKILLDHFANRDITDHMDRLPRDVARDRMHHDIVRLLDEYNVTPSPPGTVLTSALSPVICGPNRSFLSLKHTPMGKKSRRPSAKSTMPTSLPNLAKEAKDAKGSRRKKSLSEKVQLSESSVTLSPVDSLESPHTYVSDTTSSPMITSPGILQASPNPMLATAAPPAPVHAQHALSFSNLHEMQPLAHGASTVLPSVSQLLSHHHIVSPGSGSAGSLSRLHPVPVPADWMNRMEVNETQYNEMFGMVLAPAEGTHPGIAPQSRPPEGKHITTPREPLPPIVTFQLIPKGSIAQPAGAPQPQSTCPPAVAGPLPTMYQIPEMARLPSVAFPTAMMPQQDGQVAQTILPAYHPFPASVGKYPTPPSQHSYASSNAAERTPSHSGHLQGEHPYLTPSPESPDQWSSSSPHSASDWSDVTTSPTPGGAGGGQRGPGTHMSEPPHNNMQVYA

For `COCCOC(=O)N1C(=O)[C@@]2(c3cc(C#CC4=CCCCC4)ccc31)[C@H](c1ccccc1OCCO)N1[C@H](c3ccccc3)[C@H](c3ccccc3)OC(=O)[C@H]1[C@@H]2C(=O)N1CCc2cc(OC)c(OC)cc2C1`, the composite z-score in [1] was -0.516; in experiment [2] it was 0.433; in experiment [3], 0.0571; in experiment [4], 0.515; in experiment [5], 1.18; in [6] it was 0.319. Moreover, the values for the composite z-score in [7], in experiment [9] and in experiment [10] were 1.07, 0.401 and -0.521, respectively. Moreover, the z-score in [8] was -0.202 (inactive).

Turning to `O=C1C[C@]2(c3ccc([N+](=O)[O-])cc3)C(=O)N(Cc3ccccc3)c3cc(CO)ccc3[C@H]2N1CC12CC3CC(CC(C3)C1)C2`, the composite z-score was 0.0993 in experiment [1]; -0.728 in [2]; 0.0018 in experiment [3]; -0.817 in experiment [4]; -0.746 in experiment [5]; -0.468 in experiment [6]. The composite z-score in experiment [7] is -0.851; in [9], 0.0779; in [10] it was -0.369. Besides, in experiment [8], the z-score is -0.0424 (inactive).

Take `CCCCN1CC=CC23O[C@@H]4/C=C\CCC(C)OC(=O)C4[C@H]2C(=O)N(CCCCCCO)[C@@H]3C1=O` (stereo not given in full): the composite z-score in [1] was 0.666; in [2] it was 0.345; in [3], -0.0712; in experiment [4], 0.867; in [5], -0.625; in [6], 0.272. The composite z-score is 1.59 in [7], -0.213 in experiment [9] and -0.119 in [10]. Also, the z-score in experiment [8] is 0.189 (inactive).

For the molecule `CO[C@H]1O[C@H](CO)[C@@H](OC(=O)Nc2ccc(C(F)(F)F)cc2)[C@H](OC(=O)Nc2ccc3c(c2)OCO3)[C@H]1OC(=O)Nc1ccc2c(c1)OCO2`, the composite z-score in [1] worked out at 0.303; in experiment [2] it was 1.15; in [3] it was 0.0557; in experiment [4], 0.794; in experiment [5] it was 1.41; in experiment [6] it was 1.6. Besides, the composite z-score in [7] worked out at 1.3; in experiment [9] it was 0.557; in experiment [10] it was 0.176. In [8], the z-score was 6.45 (inactive).

As for `O=C1O[C@@H](c2ccccc2)[C@@H](c2ccccc2)N2[C@@H](c3ccc(O)cc3)[C@]3(C(=O)Nc4ccccc43)[C@@H](C(=O)Nc3nc4ccccc4s3)[C@H]12`, the composite z-score in experiment [1] is 0.0072; in experiment [2] it was 0.155; in experiment [3], -0.0206; in experiment [4], 0.43; in experiment [5], -0.434; in experiment [6], 1.28. Further, the figures for the composite z-score in experiment [7], in experiment [9] and in [10] were 1.15, 0.642 and 0.0373, respectively. Moreover, in [8], the z-score is -2.37 (inactive).

As for `C=C(C(=O)CC[C@H](OC(C)=O)c1cccc(OCCO)c1)C(C)C`, the composite z-score is 0.125 in experiment [1]; -0.152 in [2]; -0.189 in [3]; -0.582 in experiment [4]; -0.739 in [5]; 0.007 in experiment [6]. The composite z-score in [7] is -0.526; in experiment [9], -0.675; in experiment [10], -0.0994. Further, the z-score in experiment [8] was 0.422 (inactive).

In the case of `COC(=O)c1c(CC[C@@H](CO)NC(=O)N[C@H](Cn2cc(-c3ccccc3C)nn2)C(C)C)oc(C(C)=O)c1C(=O)OC`, the composite z-score was -0.157 in experiment [1]; -1.08 in experiment [2]; -0.129 in [3]; 0.415 in [4]; -1.18 in [5]; 0.638 in experiment [6]. The figures for the composite z-score in [7], in experiment [9] and in [10] were 0.309, -0.205 and 0.145, respectively. The z-score in experiment [8] was 0.87 (inactive).

For `O=C1OCCC=C[C@H]2OC34C=CCN(c5ccc(Cl)cc5)C(=O)[C@H]3N(CCCCCO)C(=O)[C@@H]4C12` (stereo not given in full), the composite z-score in [1] was 0.418; in experiment [2], 1.77; in experiment [3] it was -0.116; in experiment [4] it was -0.112; in [5], 0.0387; in experiment [6], 1.48. The composite z-score in experiment [7] is 1.44; in experiment [9], -0.149; in experiment [10], -0.0708. The z-score in experiment [8] is -0.997 (inactive).

Regarding `COc1cc2c(cc1OC)CN(C(=O)[C@H]1[C@@H]3C(=O)O[C@@H](c4ccccc4)[C@@H](c4ccccc4)N3[C@@H](c3ccc(OCCO)cc3)[C@]13C(=O)Nc1ccc(C#CCCO)cc13)CC2`, the composite z-score was -0.0463 in [1]; 0.853 in experiment [2]; 0.0746 in [3]; 0.844 in experiment [4]; 1.43 in [5]; 1.39 in [6]. The figures for the composite z-score in experiment [7], in experiment [9] and in experiment [10] were 0.874, 0.707 and 0.305, respectively. Besides, the z-score in [8] was -0.0164 (inactive).

As for `C=CCNC(=O)[C@H]1[C@@H]2C(=O)O[C@@H](c3ccccc3)[C@@H](c3ccccc3)N2[C@@H](c2ccccc2OCCO)[C@]12C(=O)N(C(=O)OCCOC)c1ccc(C#CC3=CCCCC3)cc12`, the composite z-score in experiment [1] worked out at 1.13; in experiment [2], 0.698; in experiment [3], 0.032; in experiment [4], 0.44; in [5], 1.5; in [6] it was 0.791. Further, the composite z-score is 1.33 in experiment [7], 0.877 in experiment [9] and -0.0022 in experiment [10]. Also, the z-score in experiment [8] was -1.89 (inactive).

As for `COCCOC(=O)N1C(=O)[C@@]2(c3cc(C#Cc4ccc(OC)cc4)ccc31)[C@H](C(=O)NC[C@H](O)c1ccccc1)[C@H]1C(=O)O[C@H](c3ccccc3)[C@H](c3ccccc3)N1[C@@H]2c1ccc(O)cc1`, the composite z-score in [1] was -0.179; in experiment [2], 0.504; in experiment [3], 0.0086; in experiment [4] it was 0.589; in experiment [5], 1.37; in experiment [6], 0.566. In addition, the composite z-score in experiment [7] is 1.23; in experiment [9], 0.57; in [10] it was 0.012. The z-score in experiment [8] is 0.427 (inactive).

`CC1CC/C=C\[C@H]2OC34C=CCN(C(C)C)C(=O)[C@H]3N(CCCCCO)C(=O)[C@@H]4C2C(=O)O1` (stereo not given in full): the composite z-score is 0.4 in experiment [1]; -1.06 in experiment [2]; -0.0996 in experiment [3]; -0.47 in experiment [4]; -0.704 in experiment [5]; -0.187 in experiment [6]. The composite z-score in [7] was 0.0093; in experiment [9], -0.386; in [10], -0.191. Moreover, in [8], the z-score was 0.371 (inactive).

As to `[N-]=[N+]=NCc1ccccc1C[C@@]1(C(=O)NCCN2CCOCC2)N=C(c2ccc(OCCCO)cc2)O[C@@H]1c1ccccc1N=[N+]=[N-]`, the composite z-score in [1] is 0.646; in experiment [2], 1.99; in experiment [3] it was 0.075; in experiment [4], 0.879; in [5], 0.777; in experiment [6], 0.684. The composite z-score is 1.16 in [7], 0.75 in experiment [9] and -0.0296 in [10]. For the same molecule, the z-score in [8] is -1.89 (inactive).

As for `O=C1NC(=O)C2C1C=CC(C(O)c1cc(C(F)(F)F)cc(C(F)(F)F)c1)N2Nc1ccc(Cl)cc1Cl` (stereo not given), the composite z-score amounted to 0.812 in experiment [1]; 0.623 in experiment [2]; 0.277 in [3]; 0.404 in [4]; 0.351 in [5]; 1.45 in [6]. Further, the composite z-score is 0.766 in [7], 0.881 in experiment [9] and -0.0346 in experiment [10]. For the same molecule, the z-score in experiment [8] was -0.166 (inactive).
